Measurements from PubChem BioAssay (NCI).
The panel holds about 79,000 compounds, 15% with a hit somewhere; the sample as a whole holds those more often. Values without a mark were called inactive. Activity calls are given as the source filed them. Cut-off read from the data, not from the text of the source: active = growth inhibition above about 70%; inactive = the rest. Where a SMILES comes first, the peptide text is derived from it. [ ]: non-standard residue; d: D form. ξ: configuration not given here. ξH = NC(Cc1c[nH]cn1)C(=O)O

How the values were obtained:
[1] = NCI Yeast Anticancer Drug Screen. Data for the rad50 strain (AID 155);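 note: 0% = growth of vehicle-only cultures of the same strain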; settings: S. cerevisiae rad50 strain growth inhibition; at 50.0 µM; hits give high values
How it was run: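 DNA repair mutant yeast, compound exposure, growth read-out; inhibition is taken relative to vehicle.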

[2] = NCI Yeast Anticancer Drug Screen. Data for the mec2-1 strain (AID 157); settings: S. cerevisiae mec2-1 strain, at 50.0 µM, hits give high values
How it was run: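 Each compound was tested on mec2-1 yeast, a strain altered in DNA damage repair or cell cycle control. Growth inhibition is reported relative to vehicle.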

[3] = NCI Yeast Anticancer Drug Screen. Data for the sgs1 mgt1 strain (AID 161);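 note: 0% = growth of cultures given vehicle only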; settings: S. cerevisiae sgs1 mgt1 strain, at 50.0 µM, hits give high values
How it was run: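 Test agents were incubated with a DNA-repair-mutant yeast strain. Growth was then read and compared against vehicle-treated controls.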

[4] = NCI Yeast Anticancer Drug Screen. Data for the cln2 rad14 strain (AID 165);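 note: 0% = growth equal to vehicle treated cultures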; settings: S. cerevisiae cln2 rad14 strain, at 50.0 µM, hits give high values
How it was run: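 Test compounds were added to cln2 rad14 yeast cultures; inhibition of growth was then determined by comparison with vehicle treatment.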

[5] = NCI Yeast Anticancer Drug Screen. Data for the bub3 strain (AID 167); settings: S. cerevisiae bub3 mutant strain, at 50.0 µM, hits give high values
How it was run: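 In this screen, a yeast mutant lacking normal mitotic checkpoint function is challenged with compound. Relative growth versus vehicle gives the inhibition value.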

[6] = NCI Yeast Anticancer Drug Screen. Data for the mlh1 rad18 strain (AID 175); settings: S. cerevisiae mlh1 rad18 strain growth inhibition; at 50.0 µM; hits give high values
How it was run: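 Inhibition values reflect reduced growth of mutant yeast versus vehicle-treated controls following compound exposure; the mutations affect DNA damage repair.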

SMILES	growth inhibition [1]	growth inhibition [2]	growth inhibition [3]	growth inhibition [4]	growth inhibition [5]	growth inhibition [6]
N#Cc1c(N)nc2c(c(-c3ccc(Cl)cc3)nn2-c2ccccc2)c1C#N	-2.45%	-17.4%	-34.8%	11.1%	-23.9%	6.1%
CCCCN(CCCC)C(=O)/C=C\C(=O)O	-6.6%	1%	-0.2%	28.1%	-1.2%	4.9%
O=c1ccn2c(n1)OC1CC2OC1COC(c1ccccc1)(c1ccccc1)c1ccccc1 (stereo unspecified)	-8.8%	4.15%	12.2%	-17.4%	3.6%	10.3%
CC(C)(C)c1cc(C[N+](C)(C)[O-])c(O)c(-c2ccccc2)c1	-0.65%	-26.2%	2.05%	-19.2%	6.35%	-13.6%
Cc1ccc(S(=O)(=O)n2ccnc2)cc1	-46%	-21.9%	-1.25%	15.9%	11.7%	-25.9%
CCNc1nc2c(=O)n(C)c(=O)n(C)c2s1	-31%	-26.2%	-4.05%	-6.2%	-10.6%	-5.65%
CC(=O)CC1(O)C(=O)C(C(C)(C)C)=CC2(C(C)(C)C)OC12 (stereo unspecified)	2.25%	-13.1%	-3.45%	-10.1%	6.25%	0.25%
O=C(O)CCc1coc2ccc(O)cc12	-0.45%	10.1%	8.4%	-20.6%	-6.1%	14.2%
CCCCCCCCC(C)(C)O	-3.15%	-3.55%	-1.25%	3.05%	5.65%	-4.45%
O=C(c1cc2ccccc2s1)c1ccccc1Cc1cccc2ccccc12	33.8%	7.25%	31.2%	21.2%	5.45%	-0.75%
O=C(NCc1ccccc1)NC(c1ccccc1)(c1ccccc1)c1ccccc1	28.9%	14.2%	34.6%	11.8%	-4.25%	30.9%
O=C(/C=C/c1ccccc1)Cc1nc2nnc(NC(=O)Nc3ccc(Cl)cc3)n2[nH]c1=O	-9.15%	1.85%	1.5%	-8.05%	6.15%	4.65%
c1ccc(CC[n+]2ccncc2)cc1	-8.75%	6.8%	-8.4%	-10.2%	7.15%	-17.3%
CC(C)(C)c1ccc2c(c1)CNCCNCCNCc1cc(C(C)(C)C)ccc1OCC1(CO2)COc2ccc(C(C)(C)C)cc2CNCCNCCNCc2cc(C(C)(C)C)ccc2OC1	91% (active)	93% (active)	92% (active)	91.2% (active)	92.2% (active)	89.8% (active)
CCC(C(=O)O)c1ccc(OCc2ccccc2)cc1 (stereo unspecified)	15.7%	2%	-10.2%	18.7%	8.05%	-2.95%
CCN(CC)CCN1C(=O)N(CCN(CC)CC)C(=O)C(CC)(CC)C1=O	13.9%	-2.15%	12.5%	22.9%	-1.65%	34.1%
O=C(O)C#Cc1ccc(Cl)cc1	-20.1%	-23.8%	-17.6%	-9.05%	-24.4%	-13.6%
CN(C)CCC(O)c1ccccc1 (stereo unspecified)	7.2%	-1.25%	2.2%	-20.5%	-6.2%	-22.6%
COc1ccc(OC)c2c(C(C)=O)cccc12	-35%	-42.1%	-4.2%	-12.8%	-17.2%	-21.7%
Cc1ccc(NC(=O)OCC2CC3C=CC2C3)cc1 (stereo unspecified)	95.5% (active)	98.8% (active)	99% (active)	96.3% (active)	95.2% (active)	97.7% (active)
COc1ccc(C2=C/C(=C/c3cccc(OC)c3OC)C(=O)O2)cc1	-10.6%	0.65%	11.9%	-30.9%	-11.2%	-5.35%

SMILES	growth inhibition [1]	growth inhibition [2]	growth inhibition [3]	growth inhibition [4]	growth inhibition [5]	growth inhibition [6]
O=C(NCc1ccccc1)C1CCN(Cc2c[nH]c3ccccc23)CC1	-0.3%	-4.4%	3.15%	16.5%	1.7%	28.7%
CC(=O)Oc1ccc(C(c2ccc(OC(C)=O)cc2)c2ccccn2)cc1	18.3%	-0.6%	-9.25%	-62.4%	-40.9%	-22.9%
Cc1ccc(NC(=O)/C=C/c2ccccc2)cc1Cl	2%	14.2%	8.15%	-5.5%	27.4%	16.1%
Cc1onc(-c2c(F)cccc2Cl)c1-c1ncc(-c2ccc(Cl)cc2)o1	3.05%	3.3%	29.4%	0.8%	29.8%	16.4%
CCCCCCCCCO	13.7%	-4.8%	19.9%	11.3%	12.8%	19.3%
Cc1cc2ncn(C3OC(CO)C(O)C3O)c2cc1C (stereo unspecified)	-2.7%	8.35%	-8.25%	21.5%	-8.2%	2.65%
O=S(=O)(O)C(O)c1ccncc1 (stereo unspecified)	-38.2%	-41%	-6.15%	-1.8%	-4.25%	-22.7%
CC(=O)OC1COC(NC(=O)N(CCCl)N=O)C(OC(C)=O)C1OC(C)=O (stereo unspecified)	6.25%	7.55%	-25.8%	-11.2%	-31.2%	48.8%
CCOc1cc(/C=N/NC(=O)N(c2ccccc2)c2ccccc2)ccc1O	4.25%	-8.6%	25.6%	12.8%	24.6%	7.35%
Nc1nc(-c2ccc(F)cc2)cc(-c2cc(-c3ccc(F)cc3)nc(N)n2)n1	-17.1%	-2.75%	-20.9%	-2%	-7.15%	2.15%
CCCCCCCCCCCCCCCCCC/C(CC)=N/Nc1ccc([N+](=O)[O-])cc1[N+](=O)[O-]	-21.1%	3.7%	-12.2%	-25.1%	11.2%	5.55%
[Cl][Pt+2][Cl].[NH-]c1ccc(CC(=O)O)cc1[NH-]	48.4%	7.1%	23.4%	39.8%	-11.1%	-4.2%
NCC(=O)NC(Cc1cnc[nH]1)C(=O)NCC(=O)O (stereo unspecified) (H-Gly-[ξH]-Gly-OH)	-3.45%	7.9%	-0.2%	-31.6%	6.2%	5.15%
N#CCC(=O)N1CCc2ccccc2C1	-30.9%	0.45%	1.85%	-79.7%	9.6%	14.2%
COC(=O)C1C(O)CCC2CN3CCc4c([nH]c5cccc(OC)c45)C3CC21 (stereo unspecified)	-3.7%	-14.8%	14.3%	7.85%	2%	-78.7%
CCN(CC)CC(O)c1cccc2cccnc12 (stereo unspecified)	67.7%	-11.4%	17.4%	8.8%	5.2%	30.2%
CC1(C)CC(C)(C)[P+]1(C)c1ccccc1	-0.35%	16.4%	12.8%	-3.45%	15.6%	10.1%
NCC(=O)NC1CCCCC1	30.6%	1.85%	-8.45%	25.4%	-3.65%	5.3%
CC(=O)N1CC(C)(C)c2c(C)c(O)c(C)c(C)c21	-16.1%	-22.3%	-15.4%	17.1%	8.45%	0.3%
COc1ccc(CCNC(=O)Cc2ccc(Cl)cc2)cc1OC	3.65%	-4.65%	-9.7%	4.2%	-5.75%	0.2%
